Test results reported in publication PMC5540273 (PLoS ONE, 2017).

Tested on: PRKG1
Settings: concentration: 1 μM, replicates: in singlicate; n = 1
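Note: KINOMEscan kinase panel screen.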

Row | SMILES | %Inh
1 | CN1C(=O)C(Nc2ccc(Cl)c(C(=O)O)c2)=C(c2ccc(Cl)cc2)C1=O [SB-404290] | 13%
2 | Cn1cncc1-c1ccc2ncnc(Nc3ccc(OCc4ccccc4)cc3)c2c1 [GW320571] | 26%
3 | COc1cc2ncn(-c3cc(OCC4CCCO4)c(C(N)=O)s3)c2cc1OC (centres unmarked) [GSK204607] | 0%
4 | Cc1cccc(-c2nc(Nc3ccncc3)c3ccccc3n2)n1 [GW855857] | 7%
5 | CC1=C(C(=O)Nc2cc3cn[nH]c3cc2F)C(c2ccc(C(F)(F)F)cc2)CC(=O)N1 (centres unmarked) [GSK429286] | 30%
6 | CS(=O)(=O)c1ccc(-c2nc3n(c2-c2ccncc2)CCC3)cc1 [SKF-105942] | 0%
7 | COc1ccccc1-c1ccc2c(NC(=O)C3CC3)n[nH]c2n1 [SB-711239] | 27%
8 | COc1cc2ncnc(Nc3ccc4nc(-c5ccccc5)[nH]c4c3)c2cc1OC.Cl [GW282450] | 0%
9 | COc1cc(Nc2nccc(N3CCC(NC(=O)Nc4cc(C)ccc4C)C3)n2)cc(OC)c1OC (centres unmarked) [GSK1379762] | 0%
10 | CC(C)(C)c1ccc(C(=O)Nc2cn3cc(Cl)ccc3n2)cc1 | 0%
11 | Cl.c1ccc(-c2n[nH]cc2-c2ccnc(-c3ccc(CN4CCOCC4)cc3)c2)nc1 [GW776245] | 0%
12 | CCn1c(-c2cccnc2O)nc2cnccc21 [SB-736715] | 0%
13 | Cc1ccc(NC(=O)Nc2cc(C(C)(C)C)nn2-c2ccccc2)cc1 [GSK1014915] | 11%
14 | O=C(Nc1n[nH]c2nc(-c3nccs3)c(Br)cc12)C1CC1 [SB-742251] | 0%
15 | Cc1ccc(C(=O)Nc2ccc(Nc3ccnc4cc(-c5ccccn5)ccc34)cc2O)cc1.Cl [GW440146] | 0%
16 | O=C(Nc1n[nH]c2cc(-c3cccc(F)c3F)ccc12)C1CC1 [SB-733894] | 0%
17 | O=S(=O)(c1ccc(-c2ccnc3[nH]ccc23)cc1)N1CCCC1 [GSK846226] | 36%

Row | SMILES | %Inh
18 | Cc1nnc(-c2ccc3occ(-c4ccc(S(C)=O)cc4)c3c2)[nH]1 (centres unmarked) | 0%
19 | COc1cccc(-c2cc(-c3c[nH]nc3-c3ccccn3)ccn2)c1 [GW680338] | 6%
20 | Cc1c(O)cccc1Nc1ccnc2ccc(C(F)(F)F)cc12.Cl [GW466413] | 5%
21 | CCCc1ccc(S(=O)(=O)NC2CCN(c3ccnc(Nc4ccc(F)cc4)n3)C2)cc1 (centres unmarked) [GSK1379715] | 0%
22 | COc1cc2nccc(Nc3ccc(NC(=O)c4ccc(C)cc4)c(O)c3)c2cc1OC.Cl [GW440132] | 0%
23 | Cn1ccc2ncnc(Oc3ccc(Nc4nc5ccccc5[nH]4)cc3)c21 | 0%
24 | Cc1csc(-c2nc(Nc3ccncc3)c3ccccc3n2)n1 [GW869640] | 2%
25 | O=C(O)COc1ncnc2cc(-c3ccc4[nH]ncc4c3)sc12 | 17%
26 | COc1ccc(C2=C(Nc3cccc(C(=O)O)c3)C(=O)NC2=O)cc1 [SB-390765] | 0%
27 | Cc1cc(-c2ccc3c(c2)CC[C@@H](N[C@@H](C)c2ccccc2)C3)cnc1N.Cl [GW412617] | 9%
28 | Nc1ncnc2[nH]c(-c3ccccc3)nc12 [AH5015] | 6%
29 | COc1ccc2nc(-c3cccc(C)n3)nc(Nc3ccncc3)c2c1 [GSK204919] | 8%
30 | Cl.Oc1ccc(-c2nc(-c3ccccc3)[nH]c2-c2ccncc2)cc1 [SB-428218] | 12%
31 | COc1cccc(NC(=O)NC2CCN(c3ccnc(Nc4ccc(F)cc4)n3)C2)c1 (centres unmarked) [GSK1379721] | 0%
32 | CS(=O)(=O)c1ccc(-c2c(-c3ncn[nH]3)sc(N3CCOCC3)c2C#N)cc1 | 12%
33 | Cn1ccc2ncnc(Oc3cccc(C(=O)Nc4ccccc4)c3)c21 | 3%
34 | CCn1c(-c2ccccn2)nc2cnccc21 [SB-736398] | 0%

Tested on: PRKG2
Settings: concentration: 1 μM, replicates: in singlicate; n = 1

Row | SMILES | %Inh
35 | CN1C(=O)C(Nc2ccc(Cl)c(C(=O)O)c2)=C(c2ccc(Cl)cc2)C1=O [SB-404290] | 0%
36 | Cn1cncc1-c1ccc2ncnc(Nc3ccc(OCc4ccccc4)cc3)c2c1 [GW320571] | 0%
37 | COc1cc2ncn(-c3cc(OCC4CCCO4)c(C(N)=O)s3)c2cc1OC (centres unmarked) [GSK204607] | 0%
38 | Cc1cccc(-c2nc(Nc3ccncc3)c3ccccc3n2)n1 [GW855857] | 0%
39 | CC1=C(C(=O)Nc2cc3cn[nH]c3cc2F)C(c2ccc(C(F)(F)F)cc2)CC(=O)N1 (centres unmarked) [GSK429286] | 0%
40 | CS(=O)(=O)c1ccc(-c2nc3n(c2-c2ccncc2)CCC3)cc1 [SKF-105942] | 5%
41 | COc1ccccc1-c1ccc2c(NC(=O)C3CC3)n[nH]c2n1 [SB-711239] | 22%
42 | COc1cc2ncnc(Nc3ccc4nc(-c5ccccc5)[nH]c4c3)c2cc1OC.Cl [GW282450] | 13%
43 | COc1cc(Nc2nccc(N3CCC(NC(=O)Nc4cc(C)ccc4C)C3)n2)cc(OC)c1OC (centres unmarked) [GSK1379762] | 0%
44 | CC(C)(C)c1ccc(C(=O)Nc2cn3cc(Cl)ccc3n2)cc1 | 0%
45 | Cl.c1ccc(-c2n[nH]cc2-c2ccnc(-c3ccc(CN4CCOCC4)cc3)c2)nc1 [GW776245] | 16%
46 | CCn1c(-c2cccnc2O)nc2cnccc21 [SB-736715] | 0%
47 | Cc1ccc(NC(=O)Nc2cc(C(C)(C)C)nn2-c2ccccc2)cc1 [GSK1014915] | 0%
48 | O=C(Nc1n[nH]c2nc(-c3nccs3)c(Br)cc12)C1CC1 [SB-742251] | 0%
49 | Cc1ccc(C(=O)Nc2ccc(Nc3ccnc4cc(-c5ccccn5)ccc34)cc2O)cc1.Cl [GW440146] | 0%
50 | O=C(Nc1n[nH]c2cc(-c3cccc(F)c3F)ccc12)C1CC1 [SB-733894] | 0%
51 | O=S(=O)(c1ccc(-c2ccnc3[nH]ccc23)cc1)N1CCCC1 [GSK846226] | 14%

Row | SMILES | %Inh
52 | Cc1nnc(-c2ccc3occ(-c4ccc(S(C)=O)cc4)c3c2)[nH]1 (centres unmarked) | 0%
53 | COc1cccc(-c2cc(-c3c[nH]nc3-c3ccccn3)ccn2)c1 [GW680338] | 0%
54 | Cc1c(O)cccc1Nc1ccnc2ccc(C(F)(F)F)cc12.Cl [GW466413] | 0%
55 | CCCc1ccc(S(=O)(=O)NC2CCN(c3ccnc(Nc4ccc(F)cc4)n3)C2)cc1 (centres unmarked) [GSK1379715] | 0%
56 | COc1cc2nccc(Nc3ccc(NC(=O)c4ccc(C)cc4)c(O)c3)c2cc1OC.Cl [GW440132] | 0%
57 | Cn1ccc2ncnc(Oc3ccc(Nc4nc5ccccc5[nH]4)cc3)c21 | 0%
58 | Cc1csc(-c2nc(Nc3ccncc3)c3ccccc3n2)n1 [GW869640] | 12%
59 | O=C(O)COc1ncnc2cc(-c3ccc4[nH]ncc4c3)sc12 | 0%
60 | COc1ccc(C2=C(Nc3cccc(C(=O)O)c3)C(=O)NC2=O)cc1 [SB-390765] | 0%
61 | Cc1cc(-c2ccc3c(c2)CC[C@@H](N[C@@H](C)c2ccccc2)C3)cnc1N.Cl [GW412617] | 0%
62 | Nc1ncnc2[nH]c(-c3ccccc3)nc12 [AH5015] | 0%
63 | COc1ccc2nc(-c3cccc(C)n3)nc(Nc3ccncc3)c2c1 [GSK204919] | 0%
64 | Cl.Oc1ccc(-c2nc(-c3ccccc3)[nH]c2-c2ccncc2)cc1 [SB-428218] | 0%
65 | COc1cccc(NC(=O)NC2CCN(c3ccnc(Nc4ccc(F)cc4)n3)C2)c1 (centres unmarked) [GSK1379721] | 0%
66 | CS(=O)(=O)c1ccc(-c2c(-c3ncn[nH]3)sc(N3CCOCC3)c2C#N)cc1 | 6%
67 | Cn1ccc2ncnc(Oc3cccc(C(=O)Nc4ccccc4)c3)c21 | 0%
68 | CCn1c(-c2ccccn2)nc2cnccc21 [SB-736398] | 3%
